Entries with a potency or affinity are not part of this list. Active and inactive are the calls of the source. The rule behind the calls is not given here.

This assay in a line: A549 cell cytotoxicity, dose response, cytotoxicity control, plate reader, cherry-pick, antagonist series (AID 743412). To be noted: series mostly up to 26 µM.
With `COc1ccc(C(=O)Nc2ccc3ccccc3c2)cc1`, the compound was called inactive.
Turning to `CC(C)(C)c1ccc(-c2nc(-c3ccncc3)no2)cc1`, the compound was called inactive.
For the compound `CCc1ccn2cc(-c3cc(-c4ccccc4)no3)nc2c1`, the compound was called inactive.
Turning to `Cc1ccc(-c2nc(-c3ccncc3)no2)cc1C`, the call was inactive.
The same measure for `COc1ccc(NC(=O)Nc2cccc([N+](=O)[O-])c2)cc1Cl`: “inactive”; for `O=C(Nc1ccccc1)c1cn2ccccc2n1`: “inactive”; for `COc1ccc2nc(-c3ccc(F)cc3)sc2c1`: “inactive”.
The same measure for `COc1ccc(-c2cc(C(=O)N3CCOCC3)no2)cc1`: “inactive”.
For `c1ccc(-n2nnnc2Sc2ncnc3sc4c(c23)CCCC4)cc1`, the outcome was inactive.
Take `COc1ccc(-c2csc(NC(=O)c3ccc(OCC(=O)N4CCOCC4)c(OC)c3)n2)cc1`: the result was inactive.
`O=C(O)c1cccc(-c2noc(-c3cccc(Cl)c3)n2)c1`: the result was inactive.
`C[C@H](CO)N1C[C@H](C)[C@H](CN(C)C(=O)Cc2ccccc2)OCCCC[C@H](C)Oc2ccc(NC(=O)Nc3ccc(C(F)(F)F)cc3)cc2C1=O`: the compound was called inactive.
Turning to `COCCn1c(C)cc(C(=O)CSc2nc3ccccc3s2)c1C`, the outcome was inactive.
Take `Clc1ccccc1/C=C/c1nc(-c2ccccn2)no1`: the result was inactive.
As to `Cc1ccc(-c2csc(Nc3ccccn3)n2)cc1`, the result was inactive.
Take `O=C(Nc1nc2ccccc2s1)c1ccc2sc([C@H]3C[C@H](O)[C@@H](CO)O3)nc2c1`: the call was inactive.
For the compound `C[C@@H]1CN([C@@H](C)CO)C(=O)c2cc(NS(=O)(=O)c3ccc(F)cc3)ccc2O[C@H]1CN(C)Cc1ccc(-c2ccccc2)cc1`, the outcome was inactive.
As for `C[C@H](CO)N1C[C@H](C)[C@H](CN(C)C(=O)Nc2ccc(F)cc2)OCCCC[C@H](C)Oc2ccc(NC(=O)C3CCCCC3)cc2C1=O`, the compound was called inactive.
Consider `COc1ccc(-n2nnnc2-c2nc3ccccc3s2)cc1`, for which the compound was classed as inactive.
As for `Cc1ccc(-c2cc(C(=O)N3CCOCC3)no2)cc1`, the outcome was inactive.
With `Cc1csc(NC(=O)c2cnc3ccccc3n2)n1`, the compound was called inactive.
In the case of `Cc1ccc(-c2cc(C(=O)N(C)Cc3cnn(C)c3C)c3cc(Br)ccc3n2)cc1`, the compound was classed as inactive.
As for `CN(C)c1ccc(C(=O)Nc2nc3c(s2)CCCC3)cc1`, the call was inactive.
The value for `c1ccc(COc2ccc(OCCCN3CCCC3)cc2)cc1` was “inactive”; that for `CC(C)Nc1ncnc2c1cnn2-c1ccc(Cl)cc1` was “inactive”; that for `CCC(=O)Nc1cc2nn(-c3ccc(OC)cc3)nc2cc1C` was “inactive”.
Turning to `Cc1ccc(-c2cnn3c(N4CCOCC4)cc(C)nc23)cc1`, the compound was called inactive.
As for `CC1CCCN(c2ncnc3c2cnn3-c2ccccc2)C1` (centres undefined), the call was inactive.
As for `CCOC(=O)c1sc(NC(=O)Nc2ccccc2F)nc1C`, the result was inactive.
Regarding `O=C(NCCc1ccccc1)c1ccc2c(c1)OCCO2`, the compound was called inactive.
Take `O=C(NC1(Cc2ccccc2)CCN(Cc2ccc(-c3ccccc3)cc2)C1=O)c1ccccc1` (centres undefined): the outcome was inactive.
The value for `COc1ccc2sc(NC(=O)c3ccco3)nc2c1` was “inactive”; that for `Cc1cc(C)c(Cc2c(C)nc3c(C(=O)NCc4ccco4)cnn3c2C)c(C)c1` was “inactive”.
Take `O=C(COc1ccc2ccccc2c1)Nc1nccs1`: the outcome was inactive.
Regarding `O=C(O)c1ccc(Nc2nc3c(s2)CCCC3)cc1`, the compound was called inactive.
`Cc1ccc(-c2nnc(Nc3ccccc3)o2)cc1`: the call was inactive.
Consider `C[C@@H]1CN([C@H](C)CO)C(=O)CCCn2nncc2CO[C@H]1CN(C)C(=O)Nc1cccc2ccccc12`, for which the compound was called inactive.
`COc1ccc(-c2[nH]ncc2-c2ccc3c(c2)OCCO3)c(O)c1`: the compound was called inactive.
`COc1cc(NC(=O)c2cccc3c(-c4cccnc4)coc23)cc(OC)c1OC`: the call was inactive.
